Laboratory results published in PubChem BioAssay (Tox21).
Records with an inconclusive call do not appear. Calls of active or inactive are those of the source. Unless noted, calls come from the whole dose curve; as a rule, active = well fitted curve in the direction sought with a large enough effect in the repeat runs; inconclusive = weak or mixed curves; inactive = no such curve, though single readings can be large; an effect the other way counts as inactive or inconclusive.

Columns and labels:
[1] = qHTS assay to identify small molecule agonists of the endoplasmic reticulum stress response signaling pathway - cell viability counter screen (AID 1159517; calls by dose curve; note: nearly all actives have a fitted effect of over 50% in size; note: potency is the fitted concentration of half-maximal effect)
In short: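 Counter-screen wells were identical to the reporter wells. Cells were plated at 1,500 per well and dosed for 5 hr, then read for luminescence 30 min after CellTiter-Glo addition.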

[2] = qHTS assay to identify small molecule antagonists of the retinoid-related orphan receptor gamma (ROR-gamma) signaling pathway - cell viability counter screen (AID 1159520); note: nearly all actives have a fitted effect of over 50% in size; note: potency is the fitted concentration of half-maximal effect
In short: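 Tet-on ROR gamma CHO cells were given compounds for 2 hr, then doxycycline hyclate at 1 uM final, and incubated 16 hr at 37 C. Viability was measured as ATP content by CellTiter-Glo luminescence.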

[3] = molecular target: Nuclear receptor ROR-gamma (Homo sapiens) (UniProt P51449); assay: qHTS assay to identify small molecule antagonists of the retinoid-related orphan receptor gamma (ROR-gamma) signaling pathway (AID 1159521; note: nearly all actives have a fitted effect of over 50% in size; note: potency is the fitted concentration of half-maximal effect)
In short: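 Tet-on RORγ CHO cells carrying a ROR response element–luciferase reporter were pretreated with compounds for 2 h, then induced with 1 uM (final) doxycycline hyclate for 16 h at 37 C. Antagonism was read as decreased ONE-Glo luminescence.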

[4] = qHTS assay to identify small molecule agonists of the AP-1 signaling pathway - cell viability counter screen (AID 1159525; calls by dose curve; note: nearly all actives have a fitted effect of over 55% in size; note: potency is the fitted concentration of half-maximal effect)
In short: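 AP-1-bla ME-180 cells in Opti-MEM with 0.5% dialyzed FBS, compound exposure 5 h at 37 C in 15-point titration. Viability read in the same wells as ATP content by CellTiter-Glo luminescence, normalised to tetra-n-octylammonium bromide and DMSO controls.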

[5] = molecular target: Retinoic acid receptor RXR-alpha (Homo sapiens) (UniProt P19793); assay: qHTS assay to identify small molecule agonists of the RXR signaling pathway (AID 1159527; calls by dose curve; note: nearly all actives have a fitted effect of over 35% in size; note: potency is the fitted concentration of half-maximal effect)
Retinoic acid receptor RXR-alpha (Homo sapiens), sequence (P19793 whole entry, looked up): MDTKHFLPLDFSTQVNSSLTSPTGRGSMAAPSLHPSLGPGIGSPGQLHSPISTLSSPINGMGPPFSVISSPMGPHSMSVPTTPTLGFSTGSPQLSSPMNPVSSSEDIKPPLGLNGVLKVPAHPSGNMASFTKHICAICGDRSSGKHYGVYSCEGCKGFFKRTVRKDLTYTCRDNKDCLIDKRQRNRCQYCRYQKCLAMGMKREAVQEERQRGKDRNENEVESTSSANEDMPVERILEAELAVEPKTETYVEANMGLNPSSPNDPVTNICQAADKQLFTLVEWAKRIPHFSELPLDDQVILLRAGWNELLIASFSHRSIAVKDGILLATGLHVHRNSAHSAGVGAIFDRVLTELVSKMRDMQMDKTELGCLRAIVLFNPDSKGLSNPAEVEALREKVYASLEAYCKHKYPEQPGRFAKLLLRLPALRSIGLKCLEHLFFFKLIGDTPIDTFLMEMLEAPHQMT
In short: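 GeneBLAzer RXR-alpha-UAS-bla HEK 293T cells in medium with 2% charcoal-stripped FBS, pre-incubated 5 hr at 37 C, then exposed to compounds 16 hr. Beta-lactamase reporter read by FRET substrate, 2 hr room temperature, 460/530 nm emission.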

[6] = qHTS assay to identify small molecule agonists of the RXR signaling pathway - cell viability counter screen (AID 1159529); note: nearly all actives have a fitted effect of over 50% in size; note: potency is the fitted concentration of half-maximal effect
In short: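 RXR-alpha-UAS-bla HEK 293T cells in medium with 2% charcoal-stripped FBS were preincubated 5 hr, then exposed to compounds for 16 hr at 37 C. Viability was read as CellTiter-Glo luminescence after 30 min at room temperature.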

[7] = qHTS assay to identify small molecule antagonists of the retinoid acid receptor (RAR) signaling pathway - cell viability counter screen (AID 1159551); note: nearly all actives have a fitted effect of over 35% in size; note: potency is the fitted concentration of half-maximal effect
In short: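 Cytotoxicity counter screen in C3RL4 cells: 6 h compound exposure with 1 uM retinol (final), viability from cellular ATP by luminescence.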

[8] = qHTS assay to identify small molecule antagonists of the retinoic acid receptor (RAR) signaling pathway (AID 1159552; note: nearly all actives have a fitted effect of over 50% in size; note: potency is the fitted concentration of half-maximal effect)
In short: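 RARE-luc C3RL4 cells; cpds + 1 uM (final) retinol, 6 hr, 37 C/5% CO2; luciferase reagent, 30 min RT, luminescence readout. Inhibitors of retinol-driven signal scored.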

[9] = qHTS assay to identify small molecule antagonists of the estrogen related receptor (ERR) signaling pathway from Tox21 library - cell viability counter screen (AID 1224834); note: nearly all actives have a fitted effect of over 30% in size; note: potency is the fitted concentration of half-maximal effect
In short: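 Cytotoxicity of test substances is gauged in the same ERR cells used for the antagonist screen, after 17.5 h of compound treatment at 37 C, by CellTiter-Fluor fluorescence measured after 30 min.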

[10] = molecular target: Luciferin 4-monooxygenase (Photinus pyralis) (UniProt P08659); assay: qHTS assay to identify small molecule inhibitors of firefly luciferase (AID 1224835); note: nearly all actives have a fitted effect of over 25% in size; note: potency is the fitted concentration of half-maximal effect
Luciferin 4-monooxygenase (Photinus pyralis), sequence (P08659 whole entry, looked up): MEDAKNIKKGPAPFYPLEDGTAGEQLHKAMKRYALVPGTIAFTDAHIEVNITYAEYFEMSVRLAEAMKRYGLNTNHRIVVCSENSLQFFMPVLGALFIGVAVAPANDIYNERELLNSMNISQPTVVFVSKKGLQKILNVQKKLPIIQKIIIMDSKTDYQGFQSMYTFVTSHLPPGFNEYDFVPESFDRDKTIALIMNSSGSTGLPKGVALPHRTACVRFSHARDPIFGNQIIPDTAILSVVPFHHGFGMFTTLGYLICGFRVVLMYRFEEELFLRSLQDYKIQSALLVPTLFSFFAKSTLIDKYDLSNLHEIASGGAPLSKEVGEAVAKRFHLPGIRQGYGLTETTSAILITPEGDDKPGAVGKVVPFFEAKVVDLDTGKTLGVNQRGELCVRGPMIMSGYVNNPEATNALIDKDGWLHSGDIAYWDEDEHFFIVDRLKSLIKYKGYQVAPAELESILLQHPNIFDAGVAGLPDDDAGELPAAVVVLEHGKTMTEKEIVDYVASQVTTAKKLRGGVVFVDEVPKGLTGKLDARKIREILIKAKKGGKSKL
In short: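 Biochemical qHTS: compounds run as interplate titrations against purified firefly enzyme, with D-luciferin and ATP each at its KM concentration. Light output recorded by CCD imaging.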

[11] = qHTS assay to identify small molecule agonists of the constitutive androstane receptor (CAR) signaling pathway - cell viability counter screen (AID 1224836); note: nearly all actives have a fitted effect of over 45% in size; note: potency is the fitted concentration of half-maximal effect
In short: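 HepG2 cells stably carrying hCAR and a CYP2B6-2.2kb reporter were plated 4 h, then given compounds at 15 concentrations plus PK11195 (final 0.75 uM). After 23 h at 37 C, viability was read by CellTiter-Fluor fluorescence.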

[12] = qHTS assay to identify small molecule agonists of the retinoic acid receptor (RAR) signaling pathway (AID 1159553); note: potency is the fitted concentration of half-maximal effect
In short: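 Agonist activity was scored in C3RL4 cells bearing a retinoic acid response element luciferase construct. Cells were treated with compounds for 6 hr at 37 C, and luciferase signal was measured as luminescence.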

[13] = qHTS assay to identify small molecule antagonists of the estrogen related receptor (ERR) signaling pathway - cell viability counter screen (AID 1224818);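 note: series mostly up to about 46 µM; viability measured after 17.5 h of compound exposure; % is set by controls: 0 for no effect and ±100 for the full control effect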
In short: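 Cells carrying the ERR pathway reporter were seeded and incubated for 6 hours before compound addition. After a 17.5-hour exposure at 37 C, live-cell protease activity was measured by CellTiter-Fluor fluorescence following 30 minutes of incubation.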

[14] = qHTS assay to identify small molecule antagonists of the estrogen related receptor signaling pathway with the pleiotropic PPARgamma coactivator (PGC) cell viability counter screen (AID 1224822;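 note: series mostly up to about 46 µM; viability read after 17.5 h compound exposure; % is set by controls: 0 for no effect and ±100 for the full control effect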)
In short: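 Seed PGC/ERR cells (2,000/well); incubate 6 h at 37 C/5% CO2; pin-transfer compounds in DMSO; incubate 17.5 h at 37 C; add CellTiter-Fluor; after 30 min read fluorescence.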

[15] = qHTS assay to identify small molecule agonists of the estrogen related receptor (ERR) signaling pathway (AID 1224820); note: % is set by controls: 0 for no effect and ±100 for the full control effect
In short: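 ERR reporter cells (NTP line) plated 2,000/well, incubated 6 h at 37 C/5% CO2, then pinned with compounds in DMSO and held 18 h at 37 C. One-Glo added; luminescence read after 30 min at room temperature.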

[16] = test system: estrogen-related receptor alpha (ERRalpha) with PGC-1alpha coactivator, human; assay: qHTS assay to identify small molecule antagonists of the estrogen related receptor signaling pathway with the pleiotropic PPARgamma coactivator (PGC) (AID 1224821; calls by dose curve)
In short: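 Cells engineered for PGC/ERR signalling (line from NTP) were plated 6 h at 37 C/5% CO2, then exposed to DMSO-dissolved compound for 18 h at 37 C. Luciferase activity was read by One-Glo luminescence after 30 min at room temperature.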

[17] = qHTS assay to identify small molecule agonists of the estrogen related receptor signaling pathway with the pleiotropic PPARgamma coactivator (PGC) (AID 1224823); note: % is set by controls: 0 for no effect and ±100 for the full control effect
In short: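 PGC/ERR reporter cells were seeded, rested 6 h at 37 C/5% CO2, then exposed to compounds in DMSO by pin transfer for 18 h at 37 C. Luciferase activity was read as luminescence after One-Glo reagent and 30 min at room temperature.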

[18] = qHTS assay to identify small molecule agonists of the AP-1 signaling pathway (AID 1159526; calls by dose curve; note: % is set by controls: 0 for no effect and ±100 for the full control effect)

O=C1C=CC(=O)N1c1ccccc1
active: Potency [1] 34.7 µM | Potency [2] 15.4 µM | Potency [3] 7.7 µM | Potency [4] 24.5 µM | Potency [6] 15.5 µM | Potency [7] 30.6 µM | Potency [8] 6.11 µM | Potency [9] 43.3 µM | Potency [10] 22.4 µM | Potency [11] 54.5 µM
inactive: Potency [5]

CCCCCCCCCCCCCC[n+]1ccccc1
active: Potency [1] 17.4 µM | Potency [2] 61.1 µM | Potency [3] 4.86 µM | Potency [4] 49 µM | Potency [6] 12.3 µM | Potency [9] 27.3 µM | Potency [11] 7.7 µM
inactive: Potency [10]

CC1=C(/C=C/C(C)=C/C=C/C(C)=C\C=O)C(C)(C)CCC1
active: Potency [1] 41.3 µM | Potency [2] 57.9 µM | Potency [5] 0.328 µM | Potency [6] 52 µM | Potency [12] 1.63 µM | Potency [9] 51.6 µM
inactive: Potency [7] | Potency [8] | Potency [10] | Potency [11]

COC(=O)NCCC[Si](OC)(OC)OC
active: Potency [3] 54.5 µM
inactive: Potency [1] | Potency [2] | Potency [4] | Potency [7] | Potency [9] | Potency [10] | Potency [11]

CO[C@H]1C=CO[C@@]2(C)Oc3c(C)c(O)c4c(O)c(cc(O)c4c3C2=O)NC(=O)/C(C)=C\C=C/[C@H](C)[C@H](O)[C@@H](C)[C@@H](O)[C@@H](C)[C@H](OC(C)=O)[C@@H]1C
active: Potency [3] 43.6 µM | Potency [4] 49.3 µM | Potency [6] 12.4 µM | Potency [9] 61.6 µM | Potency [11] 61.6 µM
inactive: Potency [1] | Potency [2] | Potency [7] | Potency [8] | Potency [12] | Potency [10]

CN(C)c1ccc(N=NS(=O)(=O)O)cc1
inactive: Potency [13] | Potency [14]

COc1ccccc1OCCNCC(O)COc1cccc2[nH]c3ccccc3c12 (stereo unspecified)
inactive: outcome [15] | outcome [16] | outcome [17]

CCc1cccc(CC)c1NC(=O)C(=O)O
inactive: Potency [2] | Potency [3] | Potency [4] | Potency [18] | Potency [5] | Potency [6] | Potency [7] | Potency [8] | Potency [9] | Potency [10] | Potency [11]

CCCCCCCC(C)=O
inactive: Potency [2] | Potency [3] | Potency [4] | Potency [18] | Potency [5] | Potency [6] | Potency [7] | Potency [8] | Potency [9] | Potency [10] | Potency [11]

CCCCOC(=O)C(C)CC (stereo unspecified)
inactive: Potency [2] | Potency [3] | Potency [4] | Potency [18] | Potency [5] | Potency [6] | Potency [7] | Potency [8] | Potency [9] | Potency [10] | Potency [11]

CCOC(OCC)C(=O)c1ccccc1
inactive: Potency [2] | Potency [3] | Potency [4] | Potency [18] | Potency [5] | Potency [6] | Potency [7] | Potency [8] | Potency [9] | Potency [10] | Potency [11]

CCOC(=O)CC(C)O (stereo unspecified)
inactive: Potency [2] | Potency [3] | Potency [4] | Potency [18] | Potency [5] | Potency [6] | Potency [7] | Potency [8] | Potency [9] | Potency [11]

O=CC1CC1
inactive: Potency [2] | Potency [3] | Potency [4] | Potency [18] | Potency [5] | Potency [6] | Potency [7] | Potency [8] | Potency [9] | Potency [10] | Potency [11]

CC(C)=CC1CC(C)CCO1 (stereo unspecified)
inactive: Potency [2] | Potency [3] | Potency [4] | Potency [18] | Potency [5] | Potency [6] | Potency [7] | Potency [8] | Potency [9] | Potency [11]

Cn1cccc1
inactive: Potency [2] | Potency [3] | Potency [4] | Potency [18] | Potency [5] | Potency [6] | Potency [7] | Potency [8] | Potency [9] | Potency [10] | Potency [11]

CCOC(/C=C(\C)CCC=C(C)C)OCC
inactive: Potency [2] | Potency [3] | Potency [4] | Potency [18] | Potency [5] | Potency [6] | Potency [7] | Potency [8] | Potency [9] | Potency [10] | Potency [11]

C=C/C=C/C=C/CCCCC
inactive: activity, negative = cytotoxicity [2] -9.56% [at 19 µM] | activity change, negative = inhibition [3] -0.464% [at 19 µM] | viability change, negative = cytotoxic [4] 1.06% [at 15.8 µM] | activation [18] 2.42% [at 15.8 µM] | activation [5] -4.02% [at 15.8 µM] | activity change, negative = cytotoxicity [6] -9.45% [at 15.8 µM] | activity change, negative = cytotoxicity [7] -3.82% [at 19 µM] | activity, negative = inhibition [8] 7.32% [at 19 µM] | viability change, negative = cytotoxic [9] -1.2% [at 19 µM] | activity change, negative = inhibition [10] 0.374% [at 23.6 µM] | viability change, negative = cytotoxic [11] -0.14% [at 19 µM]
